# Assay results reported in PubChem BioAssay AID889 (National Center for Advancing Translational Sciences (NCATS), 2007).
# Screen size: about 75,000 compounds; about 15 (0.02%) were called active. Inconclusive results (about 3%) are left out. Only a selection was taken, and actives are over-represented in it overall. Unmarked numbers belong to inactive results. Calls follow the shape of the dose curve; as a rule, active = well fitted inhibition curve with a large enough effect in the main read-out, with a control signal flat (not every such curve was filed as active); inconclusive = small, poorly fitted or top-dose-only effect, or a change in a side signal; inactive = flat fitted curve, though single readings scatter. Square brackets hold non-standard residues; d marks the D form. Side chains are listed from the residue outwards. Peptide text beside a SMILES is read from it. * marks the point of attachment. X1 = CCC(C)C(N)C1=NC(C(=O)*)CS1; Orn = NCCC[CH](N)C(=O)O
# Biological target: Caspase-7 (Homo sapiens) (UniProt P55210)
# Sequence (P55210 24-198 limits assumed): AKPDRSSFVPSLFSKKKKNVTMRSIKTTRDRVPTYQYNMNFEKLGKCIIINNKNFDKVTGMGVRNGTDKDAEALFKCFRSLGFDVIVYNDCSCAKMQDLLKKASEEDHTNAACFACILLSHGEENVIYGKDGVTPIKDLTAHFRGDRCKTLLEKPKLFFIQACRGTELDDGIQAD
# Sequence (P55210 207-303 limits assumed): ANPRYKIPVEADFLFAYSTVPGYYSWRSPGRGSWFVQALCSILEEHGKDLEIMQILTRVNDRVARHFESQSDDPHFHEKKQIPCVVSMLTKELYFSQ
# Assay: qHTS Assay for Allosteric/Competitive Inhibitors of Caspase-7; as to activity change, negative = inhibition: % of control where 0% means no effect
# Details: recombinant caspase-7, Ac-DEVD-AFC fluorescence rate; series mostly up to 57.5 µM; activity change, negative = inhibition: at the top concentration
# Source text: NIH Molecular Libraries Screening Centers Network [MLSCN]
# NIH Chemical Genomics Center [NCGC]
# PI Name: Dr. James Wells,
# Dr. Enrique Perez-Paya, Dr.Janice Williams, Dr. Dennis Wolan, a person
# The caspases (Cysteine Aspartyl Protease) comprise a related family of 14 dimeric proteases that are critical mediators of apoptosis (programmed cell death) and inflammation. The caspases represent an important class of drug targets for stroke, ischemia, cancer and inflammatory diseases. […] One goal of this project was to identify compounds that act as allosteric inhibitors via stabilizing the procaspase form of the enzyme. Previous work in Well's laboratory has shown that such allosteric inhibitors can be identified and these act by binding at the dimer interface of enzyme (Hardy, Lam et al., 2004).
# The biochemical assay was configured using purified caspase 7 at a high enzyme concentration to promote formation of the homodimers and thus facilitate the identification of allosteric inhibitors. The overall goal was to identify reversible inhibitors with better drug-like properties than the currently available set of aspartyl-containing peptidomimetics that covalently bind the active site. Caspase 7 was assayed using the profluorescent substrate Ac-DEVD-AFC. After initiation of the assay with substrate the plates were rapidly read using an automated robotic system (Kalypsys, Inc.) to maintain consistent timing. A kinetic mode of detection was used where the initial rate was collected (estimated final product formation was ~10%). Compounds were screened as a concentration-titration series that ranged from 57 uM to 0.7 nM. Below is the protocol used for caspase 7.
# NCGC Assay Protocol Summary:
# Caspase 7 was prepared in buffer (50 mM HEPES pH 7.5, 50 mM KCl, 200 mM NaCl, 10 mM DTT, 0.1% CHAPS) at a concentration of 66.6 nM and 3 uL was dispensed to all wells using black solid Kalypsys 1536-well plates. 20 nL of DMSO containing compounds was added using a pin-tool (Kalypsys Inc.) to columns 5-48. Then 20 nL of DMSO solution from a control plate was added to columns 1-4. Controls were: Column 1, 16 point titration with each concentration in duplicate (1:1 dilutions in DMSO; final starting concentration was 57 uM) of the caspase 7 inhibitor Ac-DEVD-CHO (Alexis Biochemicals); Column 2, a 16 point titration with each concentration in duplicate of the free AFC fluorophore prepared in DMSO (Alexis Biochemicals), final starting was 40 uM; Column 3 neutral (DMSO only) control; Column 4: DMSO alone, to serve as a negative control (no substrate was added). Then 1 uL of 20 uM the substrate Ac-DEVD-AFC (Alexis Biochemicals) prepared in the same buffer was dispensed to all wells except columns 2 and 4 and the plates were immediately transferred (< 1 min) to the Viewlux. The plates were then exposed using 405 nm excitation/520 nm emission filters for 4 sec and read at 20 sec intervals for 3 min. Final enzyme concentration was 50 nM and the final substrate concentration was 5 uM.
# Concentration-response curves were fitted to the data calculated from slope of the linear regression of fluorescent intensity versus time (the rate). The concentration-effect curves were then classified based on curve quality (r2), response magnitude and degree of measured activity. […] Inconclusive compounds had appreciable concentration-dependent effects on both the measured rate and the interpolated basal fluorescence intensity at the start of the reaction but where the basal fluorescent intensity was marginal (e.g. < 10-fold). Inconclusive compounds also encompass highly fluorescent compounds (>100-fold increases in fluorescent intensities values relative to controls) where artificial concentration-dependent decreases in the rate occurred at high compound concentrations due to fluorescent interferences.
# Keywords: Caspase 7, proteases, profluorescent, MLSMR, MLSCN, NIH Roadmap, qHTS, NCGC
# Potency is read from the fitted curve at half-maximal effect.
SMILES,"activity change, negative = inhibition",Potency
CCOC(=O)N1CCN(C(=O)CNC(=O)Cc2ccc(Cl)cc2)CC1,-4.36%,–
CC[C@@H]1Cc2cc(O)ccc2C2=C1c1ccc(O)cc1C[C@H]2CC,-8.12%,–
CCC(C)C(N)C1=NC(C(=O)NC(CC(C)C)C(=O)NC(CCC(=O)O)C(=O)NC(C(=O)NCCCCC2NC(=O)C(CC(N)=O)NC(=O)C(CC(=O)O)NC(=O)C(Cc3cnc[nH]3)NC(=O)C(Cc3ccccc3)NC(=O)C(C(C)CC)NC(=O)C(CCCN)NC2=O)C(C)CC)CS1 (stereo not drawn) (cyclo(DNK([Ile-Glu-Leu-X1])[Orn]IFH); configuration not given here),-1.11%,–
O=C(O)CC(C(=O)O)C(CC(=O)O)C(=O)O (stereo not given),0.506%,–
O=C(CSc1nc2ncccc2[nH]1)Nc1ccc2c(c1)OCCO2,0.658%,–
COc1ccc(OCc2cccc(C(=O)N3CCCC3)c2)cc1,-1.42%,–
CC(=O)Nc1ccc(NC(=O)CN2CCCC(C)C2)c(Cl)c1 (stereo not given),-0.338%,–
Cc1nn2c3cc(N4CCOCC4)ccc3nc2c2ccccc12,0.94%,–
CCCN1[C@H](C(=O)OC)C[C@@]2(O)[C@@H](O)[C@@H](O)[C@@H](O)C[C@@H]12,-1.49%,–
CCc1ccc(CCC(=O)Nc2ccc(S(N)(=O)=O)cc2)o1,0.82%,–
COc1ccc(OC)c2[nH]c(=O)c(CCNC(=O)C(C)(C)C)cc12,-0.648%,–
Cc1cccc2c3c(ccc12)C1=C(C(=O)C3=O)C(C)CO1 (stereo not given),-21.5%,–
Oc1ccc(O)c2c(O)cccc12,-27.9%,–
COc1ccc(-c2cc(C(=O)NC(C(=O)O)C(C)C)c(C)o2)cc1OC (stereo not given),0.0406%,–
Cc1cc(C)c(C)c(S(=O)(=O)Nc2ccc(O)cc2)c1C,0.495%,–
CCCCOC(=O)CNc1nnc(SCC(=O)OCC)[nH]c1=O,0.456%,–
COc1ccc(N2C(=O)CN=C2Nc2cccc(C)c2C)cc1OC,-9.88%,–
Cc1ccccc1Nc1nnc(C)c(=O)[nH]1,inactive,–
CN(C)CCCCNC(=O)c1ccc(Cc2nc3ccccc3[nH]2)cc1,-0.141%,–
CN1CCCC1CCO[C@@](C)(c1ccccc1)c1ccc(Cl)cc1 (stereo not given in full),-1.39%,–
COc1ccc(S(=O)(=O)Nc2c(C)n(C)n(-c3ccccc3)c2=O)cc1,0.471%,–
COc1ccc(C2CC(=O)c3c(O)cc(OC4OC(COC5OC(C)C(O)C(O)C5O)C(O)C(O)C4O)cc3O2)cc1O (stereo not given),0.477%,–
Cc1ccc2nc(S(=O)(=O)O)[nH]c2c1,-1.75%,–
O=C(CSc1nc2ccccc2o1)N1CCN(c2ccccc2)CC1,-0.235%,–
C=C1C([C@@]2(C)C(OC(C)=O)CC(=O)O[C@@](C)(COC(C)=O)C2CC(=O)OC)C(OC=O)C(OC(=O)C(O)C(C)CC)[C@]2(C)C(c3ccoc3)CC(=O)C12O (stereo not given in full),0.439%,–

SMILES,"activity change, negative = inhibition",Potency
CCOc1cc(C(=S)N2CCOCC2)ccc1O,-0.0185%,–
Clc1ccc(C2[C@H]3CN(CC4CCCCC4)[C@H](c4ccccc4)C34CC2(c2cccnc2)C4)cn1 (stereo not given in full),-2.48%,–
COC(=O)c1ccc(C23CC4(C2)[C@H](CN(Cc2cccnc2)[C@@H]4c2ccccc2)C3c2ccc(Cl)nc2)cc1 (stereo not given in full),-1.86%,–
C/C(=N\O)C1(C)N(O)C(C)(C)C(c2ccc(Br)cc2)=[N+]1[O-] (stereo not given),0.703%,–
CC1(C)OC2CC(=O)OC[C@@]23C1CC(=O)[C@]1(C)C3CC[C@@]2(C)C(c3ccoc3)OC(=O)C3O[C@@]321 (stereo not given in full),-1.5%,–
CC(C)=CCC/C(C)=C/CO/N=C1/C[C@@H](O)[C@@H](O)[C@@H]2[C@@H]3C(=O)N(C(C)(C)C)C(=O)[C@H]3CC[C@H]12,0.517% [at 11.5 µM],–
O=C(NCc1ccccn1)c1cc2ccccc2oc1=O,-0.481%,–
O=C(Nc1cccc(Cl)c1)OCc1ccccn1,1.86%,–
CCN1CCN(C(=O)c2ccccc2N(C)S(=O)(=O)c2ccc(C)cc2)CC1,-1.87%,–
COc1ccc(S(=O)(=O)N2CCCC2)c(C)c1C,-0.0387%,–
CC1(C)OC2CO[C@]3(COS(N)(=O)=O)OC(C)(C)OC3C2O1 (stereo not given in full),-0.982%,–
O=C(O)c1c(Br)c(Br)c(Br)c(Br)c1C1c2ccc(O)cc2Oc2cc(O)ccc21,–,3.98 µM (active)
COc1cc(=O)[nH]c(=O)n1C(=O)Cc1ccccc1,-0.165%,–
Cc1nc2cc(-c3ccc(F)cc3)nn2c(N2CCOCC2)c1C,-1.05%,–
Cn1c(Cc2csc(N)n2)nnc1SC/C=C/c1ccccc1,-17.5%,–
O=C(CC1CCCCC1)Nc1c2c(nn1-c1ccc(F)cc1)CS(=O)(=O)C2,-1.72%,–
CC(=O)N(CN1C(=O)C2CC=CCC2C1=O)c1cccc(Cl)c1 (stereo not given),-16.2%,–
CCC(CCC(C)C1CCC2C3CC=C4CC(O)CC[C@@]4(C)C3CC[C@@]12C)C(C)C (stereo not given in full),0.256%,–
Cn1c(N)c(C(=O)COC(=O)c2cc(C(F)(F)F)nc3c(C(F)(F)F)cccc23)c(=O)n(C)c1=O,1.07%,–
O=C(Nc1nsc(-c2ccccc2)n1)c1ccncc1,0.285%,–
COC1C[C@@H](O[C@@H]2C(C)C(=O)OC(C)C(C)C(O)C(C)C(=O)[C@@]3(CO3)CC(C)C(OC3OC(C)CC(N(C)C)C3O)C2C)OC(C)[C@@H]1O (stereo not given in full),2.56%,–
C=C1C(=O)C23C(O)C1CCC2[C@]12COC3(O)C(O)C1C(C)(C)CC[C@H]2O (stereo not given in full),-5.51%,–
C/C=C(/C)C(=O)OC1Cc2c(ccc3ccc(=O)oc23)OC1(C)C (stereo not given),1.54%,–
C[C@@H]1O[C@@H](OC[C@H]2O[C@@H](Oc3c(-c4cccc(O)c4O)oc4cc(O)cc(O)c4c3=O)[C@H](O)[C@@H](O)[C@@H]2O)[C@H](O)[C@H](O)[C@H]1O,-1.32%,–
FC(F)(F)c1ccc(CN2C[C@@H]3C(c4ccccc4)C4(c5ccccc5)CC3(C4)[C@H]2c2ccccc2)cc1 (stereo not given in full),-0.934%,–
